Test results taken from PubChem BioAssay AID493162 (ICCB-Longwood Screening Facility, Harvard Medical School, 2011).
The campaign covered roughly 46,000 compounds. About 430 (0.93%) were called active. The full list was thinned out, with actives kept by preference. Unmarked numbers belong to inactive results. Rule as the data show it: active = normalized absorbance mostly below about 85% (no sharp cut-off); inactive = mostly above about 86%.

Test system: Vaccinia virus DNA polymerase (E9) processive complex
Assay: vaccinia E9 polymerase processive synthesis inhibitors, primary screen, biochemical, absorbance (AID 493162)
Conditions: in vitro processive DNA synthesis, absorbance read-out; stronger effect = lower value; concentration not given here

Row | SMILES | normalized absorbance
1 | Cc1cc(C)n(-c2nc(-c3cccnc3)nc3ccccc23)n1 | 85.7%
2 | O=c1[nH]c(=S)[nH]cc1S(=O)(=O)c1ccc(F)cc1 | 99.5%
3 | CNC(=O)CSc1nc2ccccc2[nH]1 | 99.5%
4 | O=C(O)CCc1nnc2ccc(N3CCCC3)nn12 | 103%
5 | CC(C)NC(=O)Oc1noc2ccc(Cl)cc12 | 99.1%
6 | CC(=O)Nc1sc(C)nc1-c1ccccc1 | 99.1%
7 | CCOc1ccc2nc(NC(=O)C3CC3)sc2c1 | 100%
8 | Fc1ccc(CNCc2ccccn2)cc1 | 105%
9 | O=C1Cc2cc(S(=O)(=O)NCc3cccs3)ccc2N1 | 105%
10 | CC(C)N(C(=O)CSc1ncn[nH]1)c1ccccc1 | 95.7%
11 | COC(=O)CN1C(=O)c2cccnc2Oc2ccc(C)cc21 | 92%
12 | C/C(CCc1ccc2c(c1)OCO2)=N\N1C(=N)SC(C(=O)Nc2ccc(C(=O)O)cc2)CC1=O (configuration not stated) | 100%
13 | O=C1C2CC3CC1CC(C(=O)O)(C3)C2 | 61.8% (active)
14 | O=c1c2cccc3c2c(nn1CN1CCCCC1)-c1ccccc1-3 | 76% (active)
15 | Cc1ccc2c(Cl)c(C(=O)N(Cc3cccs3)C3CCS(=O)(=O)C3)sc2c1 (configuration not stated) | 100%
16 | Cc1ccc(Nc2c(-c3c[nH]c4ccccc34)nc3c[n+](CC(N)=O)ccn23)cc1 | 95.2%
17 | C/C(C#N)=C(/N)c1ccccc1 | 104%
18 | CC(C)Oc1cccc(NC(=O)Cc2ncc(C(F)(F)F)cc2Cl)c1 | 103%
19 | CC(=O)Nc1ccc2c(c1)CN(C1CCCCC1)CO2 | 89%
20 | CC(C)CNS(=O)(=O)C1CCS(=O)(=O)C1 (configuration not stated) | 102%
21 | Cc1ccc(-c2nc(C)sc2CC(=O)O)cc1 | 98.3%
22 | CCN(CC)c1ccc(N=C2C(=C(C#N)C#N)c3ccccc3C2=C(C#N)C#N)cc1 | 99.9%

Row | SMILES | normalized absorbance
23 | CCn1c(=NC(=O)C2CC2)sc2cc(Cl)ccc21 | 71.3%
24 | CN(C(=O)COC(=O)c1cnc(Cl)c(Cl)c1)c1ccccc1 | 101%
25 | CCN(CC)c1ccc(N=Cc2cccs2)cc1 | 99.2%
26 | Cc1ccc(NCC(O)c2ccc(Cl)cc2)cc1 (configuration not stated) | 102%
27 | Oc1ccccc1-c1nnc2n1CCC2 | 102%
28 | NNc1cccc(Cl)n1 | 78.5% (active)
29 | CC(=O)N1CC(C)Oc2cc(S(=O)(=O)N(C)Cc3ccccc3)ccc21 (configuration not stated) | 103%
30 | O=C(O)CC(c1ccccc1)n1cnnn1 (configuration not stated) | 107%
31 | COCCn1cc(C(=O)NC2CCCCCC2)c2c3ccccc3n(C)c2c1=O | 102%
32 | CCN1CCCC1CNC(=O)c1cc2c(=O)n(C)c3ccccc3c2n1C (configuration not stated) | 51.4% (active)
33 | N#CCCn1c(=S)n(CCC#N)c2ccccc21 | 106%
34 | O=C(COC(=O)c1ccc2ccccc2n1)Nc1ccc(Cl)c(C(F)(F)F)c1 | 100%
35 | COc1ccc(C2=NS(=O)(=O)N(C)C(C(=O)N(C)Cc3ccccc3)=C2)cc1 | 86.6%
36 | CCOc1ccc(C(=O)Nc2nc3c(OC)cccc3s2)cc1 | 106%
37 | CCOC(=O)CSc1nc(N)c2c3c(sc2n1)CCC3 | 95.7%
38 | O=C(NCc1ccccc1Cl)C1(c2ccccc2)CCCC1 | 97.8%
39 | COC(=O)c1c(NC(NC(C)=O)(C(F)(F)F)C(F)(F)F)sc2c1CCN(C)C2 | 99.8%
40 | Cc1scc(-c2ccccc2)[n+]1C | 97%
41 | Cc1c(C(=O)NCCCN2CCCCCC2)oc2ccc3nc(N(C)C)sc3c12 | 64.3% (active)
42 | O=C(Nc1ccc2nc(SCC(=O)N3CCc4ccccc43)sc2c1)c1ccccc1Cl | 100%
43 | FC(F)(F)c1cccc(Oc2cnc3ccccc3n2)c1 | 95.2%
44 | Cc1nc2ccccc2nc1SCC(=O)O | 103%

Row | SMILES | normalized absorbance
45 | Cn1nnnc1SCC(=O)Nc1nccs1 | 104%
46 | CC(=O)N1CCc2c(sc(NC(=O)C(C)C)c2C(N)=O)C1 | 119%
47 | O=C(NCCCN1CCCC1)c1cc(-c2ccncc2)nc2ccccc12 | 86.5%
48 | COc1ccccc1NC(=O)c1cccc(N2C(=O)C3CC=CCC3C2=O)c1 (configuration not stated) | 89.3%
49 | O=C(NCCN1CCCc2ccccc21)c1cc(-c2cccs2)nc2ccccc12 | 96.3%
50 | CC(C)(C)S(=O)(=O)c1cccs1 | 90.5%
51 | Fc1ccccc1Cn1cnc2ccccc21 | 100%
52 | CC(=O)n1c(C=Nc2ccccc2)c(O)c2ccccc21 | 99.4%
53 | O=C(Nc1nc(-c2ccccc2)cs1)c1cccc(S(=O)(=O)N2CCCC2)c1 | 111%
54 | C[N+](C)(C)CCOC(=O)c1ccccc1 | 99.6%
55 | O=C(Nc1nccs1)c1cc(=O)c2ccccc2o1 | 101%
56 | COc1ccc(/C=N/n2c(C)cc(C)cc2=O)cc1 | 100%
57 | CC(C)(C)c1cc(C(F)(F)F)n2ncnc2n1 | 99.9%
58 | Cc1ccc(S(=O)(=O)N2CCCC(n3cccc3)C2)cc1 (configuration not stated) | 117%
59 | Cc1nc2cc(Cl)ccc2c(=O)n1-c1nc2ccccc2[nH]1 | 103%
60 | CCCNS(=O)(=O)c1ccc2c(c1)oc(=O)n2CC(=O)OCC | 99.1%
61 | CCOC(=O)c1c(NC(=O)C(C)Sc2ncccn2)sc2c1CCC2 (configuration not stated) | 91.9%
62 | Cc1cc(C)c(S(=O)(=O)N2CCOCC2)cc1C | 105%
63 | CC1CCc2sc(NC(=O)Cc3ccccc3)c(C(N)=O)c2C1 (configuration not stated) | 89.9%
64 | Cc1ccccc1NC1=NC2(CCCCC2)N=C(N)N1 | 100%
65 | CCc1ccccc1N1CC(c2nc3ccccc3[nH]2)CC1=O (configuration not stated) | 90.4%
66 | CCOC(=O)c1cnc2c(C)c(C)ccc2c1NCCCN(C)C | 39.1% (active)

Row | SMILES | normalized absorbance
67 | O=C(O)CCCC(=O)Nc1ccccn1 | 98.3%
68 | O=C(N/C(=C/c1ccccc1)P(=O)(O)c1ccccc1)c1ccccc1 | 98.3%
69 | CN(C)S(=O)(=O)n1cc(/C=C(\NC(=O)c2ccccc2)C(=O)NCc2ccco2)c2ccccc21 | 80.2%
70 | CC(=Nc1ccc(N(C)C)cc1)C1=C(O)c2ccccc2C1=O | 103%
71 | CC(=O)Nc1ccc(N2C(=O)C=CC2=O)cc1 | 124%
72 | c1csc(Nc2nc3cc4c(cc3s2)OCO4)n1 | 96.8%
73 | Cc1cc(C(=O)OCC(=O)N2CCc3ccccc3C2)c(C)o1 | 103%
74 | N#Cc1ccccc1NC(=O)CSc1ccccc1 | 105%
75 | N#Cc1c(-c2cccs2)nc(SCC(=O)c2ccc(Br)cc2)[nH]c1=O | 68.9% (active)
76 | Cc1nc2sc(C(c3ccc(F)cc3)N3CCC(O)CC3)c(O)n2n1 (configuration not stated) | 101%
77 | COc1ccc2c(C)cc(-n3nc(C)cc3C)nc2c1 | 99%
78 | COC(=O)c1coc(-c2ccccc2)n1 | 102%
79 | CCCCN1N=C(C)CC1=O | 99.9%
80 | Cc1ccc(/C=C/C(=O)NCC2CCCO2)o1 (configuration not stated) | 89.2%
81 | COC(=O)Nc1cn(Cc2ccccn2)c(=O)c2ccccc12 | 112%
82 | Cc1ccc2cccc(SCc3ccc(Br)cc3)c2n1 | 99.8%
83 | CC(C)Nc1nc(-c2ccccc2O)nc2ccccc12 | 102%
84 | S=c1cc(-c2ccccc2)oc(-c2ccccc2)c1 | 99.9%
85 | COC(CN(C)C(=O)c1cc2c(Cl)nc3ccc(C)cc3c2s1)OC | 80.2%
86 | Cc1ccc(NC(=O)/C=C/c2ccc(Br)o2)cc1 | 100%
87 | CCOC(=O)c1c(C)oc2ccc(OC(=O)c3ccco3)cc12 | 99.5%
88 | CCc1nc2ccccc2n1CC(=O)N(c1ccccc1)C(C)C | 99.6%

Row | SMILES | normalized absorbance
89 | COc1ccc(NC(=O)C(C)n2cccc2)cc1 (configuration not stated) | 102%
90 | CC(c1ccco1)N(C(=O)c1cccnc1Cl)c1ccccn1 (configuration not stated) | 97.4%
91 | C=CCn1c(-c2ccccc2)csc1=Nc1ccc(O)cc1 | 100%
92 | COc1ccc(-c2nc(NCC3CCCO3)c3ccccc3n2)cc1 (configuration not stated) | 66.4% (active)
93 | Cc1c(CNCCC2=CCCCC2)c(C(=O)O)c(C)n1Cc1cccc(Cl)c1 | 92%
94 | COc1ccc(C2C=C(c3ccccc3)NC(=O)C2C#N)cc1 (configuration not stated) | 94.4%
95 | CSc1ncc(Cl)c(C(=O)N2CCN(c3cccc(Cl)c3)CC2)n1 | 95.5%
96 | CC[N+](C)(CC)CCC[n+]1c(-c2ccccc2)c2cc(N)ccc2c2ccc(N)cc21 | 8.9% (active)
97 | O=C(OCC(=O)N1CCCCCC1)c1ccc(Cl)nc1 | 106%
98 | COc1cccc(C2=Nc3ccccc3C2=O)c1 | 99.2%
99 | CSC1=NCCN1S(=O)(=O)c1ccc(Br)cc1 | 110%
100 | CCc1ccccc1Nc1cc(C(=O)NCC2COc3ccccc3O2)c2ccccc2n1 (configuration not stated) | 99.1%
101 | Cc1ccc2nc(Cl)c3cc(C(=O)NCCN4CCN(C)CC4)sc3c2c1 | 22.8% (active)
102 | Cc1ccc(C)n1-c1nn(S(C)(=O)=O)c2cccc(F)c12 | 92.7%
103 | ClCc1csc(-c2ccccc2)n1 | 96.4%
104 | Cc1cc(-c2cn(/N=C/c3ccc(Cl)cc3Cl)c(N)n2)c(C)s1 | 97.6%
105 | O=C1c2ccccc2-c2nn(CC(=O)N3CCOCC3)c3cccc1c23 | 92.9%
106 | Cc1cc(C)cc(Oc2coc3c(CN4CCCCCC4)c(O)ccc3c2=O)c1 | 100%
107 | CCn1c(CNC(C)=O)nc2ccccc21 | 101%
